Marburg entry inh = blocks Marburg virus binding to or entry into cells | Potency, µM (doses to about 37.8 µM), hits mostly inhibitors | hit rate 1.8% among 300,000 | Marburg virus pseudotyped entry inhibition, cell reporter; calls by dose curve; tested in HEK293 cells
Cycloheximide cs = counter-screen for Shiga toxin inhibitors: cycloheximide protein synthesis inhibition | hit rate 12% among 300,000 | max response, % | cell reporter, cycloheximide protein synthesis inhibition counterscreen; in the data active = max response mostly above about 13%, no sharp cut-off; inactive = mostly below about 14%; also: read at 38.3 µM for the half of the compounds with a filed dose
Shiga toxin inh = Shiga toxin inhibition. Vero cells, Shiga toxin protein synthesis inhibition reporter. inhibition, % at 38.7 µM. hit rate 9.2% among 290,000. AID 2315; in the data active = inhibition mostly above about 28%, no sharp cut-off; inactive = mostly below about 43%
LASV entry inh = Lassa virus entry inhibition | Lassa virus pseudotype entry inhibition, cell reporter | Potency, µM (titrated, usually from 37.9 µM), actives largely listed as inhibitors | hit rate 1.2% among 300,000 | AID 540256; calls by dose curve; tested in HEK293 cells; also: nearly all actives have a fitted effect of over 50% in size
Large screens that a line does not name were inactive. Compounds with a hit are over-represented: about 12% of the library has one in this group of screens.

Cc1ccsc1/C=C1\SC(N2CC(C)OC(C)C2)=NC1=O (stereo not drawn)	none
Fc1ccccc1-n1ncc2c1ncn1nc(COc3ccc(Cl)cc3)nc21	none (no result: Cycloheximide cs, Shiga toxin inh)
Cc1ccc(CNC(=O)c2ccc3c(c2)nc(C)n3-c2cccc(F)c2)cc1	none (no result: Marburg entry inh, Cycloheximide cs, Shiga toxin inh)
CCCCN(CC)CCNC(=S)Nc1ccc2nc(N3CCN(C)CC3)cc(C)c2c1	Marburg entry inh 3.5µM, LASV entry inh inconclusive
O=C(NNC(=O)C1CC(=O)N(Cc2ccccc2)C1)c1ccc(Br)cc1 (stereo not drawn)	none (no result: Marburg entry inh, LASV entry inh)
OCC1(CCCc2ccccc2)CCN(Cc2cnc(N3CCOCC3)s2)CC1	Marburg entry inh inconclusive, LASV entry inh 11.2µM
CSc1nc(C)c2c(n1)N(c1ccc(C(C)C)cc1)CC2	none
CN(C)C(CNC(=O)c1ccc(C(F)(F)F)cc1)c1ccco1 (stereo not drawn)	Cycloheximide cs 17 (no result: Marburg entry inh, LASV entry inh)
Cc1ccc(Oc2ccc(C(F)(F)F)cc2[N+](=O)[O-])c([N+](=O)[O-])n1	Marburg entry inh inconclusive, Cycloheximide cs 30, LASV entry inh inconclusive
CCOc1ccc(N/C=C/C(=O)c2ccc(OC)c(OC)c2)cc1	Cycloheximide cs 40.6, Shiga toxin inh 82.5 (no result: Marburg entry inh, LASV entry inh)
CN(C)c1ccc(NC(=S)c2ccccn2)cc1	Marburg entry inh 0.82µM, LASV entry inh 0.891µM
c1ccc2c(N3CCNCC3)cccc2c1	Marburg entry inh 11µM (no result: Cycloheximide cs, Shiga toxin inh)
Cc1ccc(S(=O)(=O)N2CCOCC2)cc1NC(=O)COC(=O)c1ccc(Br)o1	none (no result: Cycloheximide cs, Shiga toxin inh)
COc1ccc2nc(N=NC3=C(O)CC(C)(C)CC3=O)sc2c1	Marburg entry inh 13µM, Cycloheximide cs 27.5, LASV entry inh 14.6µM
Cc1nc2ncccn2c1-c1csc(NCc2ccco2)n1	none
O=C(NCC1CCCO1)c1ccc(COCC(F)(F)C(F)F)cc1 (stereo not drawn)	Cycloheximide cs 19.0
CCCC[C@H]1COCCS(=O)(=O)N1Cc1ccc(Br)cc1	none (no result: Marburg entry inh, LASV entry inh)
COc1ccc(CN(C)CC2CCCN(CCc3ccc(F)cc3)C2)cc1OC (stereo not drawn)	none (no result: Marburg entry inh, LASV entry inh)
O=C(Nc1ccccc1Cl)c1ccc([N+](=O)[O-])o1	Marburg entry inh 13µM, Cycloheximide cs 60, Shiga toxin inh 110, LASV entry inh inconclusive
CC(/C=N/NC(=O)Cc1cccs1)=C\c1ccccc1	Marburg entry inh inconclusive, Cycloheximide cs 60, Shiga toxin inh 42
O=C(N/N=C/c1ccccn1)c1ccc(Cl)cc1	Marburg entry inh inconclusive, Cycloheximide cs 46, Shiga toxin inh 102, LASV entry inh inconclusive
CCOC(=O)/C(C#N)=C/N=c1ccc(C)cn1C	Marburg entry inh inconclusive, Cycloheximide cs 51, Shiga toxin inh 68
CCN1CCN(CCCOc2ccccc2-c2ccccc2)CC1	Marburg entry inh inconclusive, LASV entry inh inconclusive
Clc1cccc(CNCCCSc2ncccn2)c1	none
COc1cc(S(=O)(=O)N(Cc2cccnc2)Cc2cccc(OC)c2OC)ccc1-n1cnnn1	none
Cc1cc(=O)[nH]c(-c2ccc(C(F)(F)F)cc2)n1	none (no result: Marburg entry inh, LASV entry inh)
COc1cc(NC(=O)c2ccc(N)nc2)cc(C(=O)Nc2cccc(C(F)(F)F)c2)c1	Shiga toxin inh 54.8 (no result: Marburg entry inh, LASV entry inh)
Cc1ccc(CN2CC(C(=O)Nc3ncccc3C)CC2=O)cc1 (stereo not drawn)	none (no result: Marburg entry inh, LASV entry inh)
Cc1occc1C(=O)Nc1ccccc1NC(=O)c1ccoc1C	none (no result: Cycloheximide cs, Shiga toxin inh)
O=C(NN=C1CCCC1)c1cccc(O)c1	Cycloheximide cs 46.7, Shiga toxin inh 75.8 (no result: Marburg entry inh, LASV entry inh)
Cc1ccc(NC(=O)/C(C#N)=C/c2ccccc2C(F)(F)F)cc1	Cycloheximide cs 27
CC(C)COc1ccc(C(=O)N/N=C/c2ccoc2)cc1	Cycloheximide cs 27, Shiga toxin inh 83 (no result: Marburg entry inh, LASV entry inh)
Cc1c(Br)c([N+](=O)[O-])nn1CC(=O)Nc1sc2c(c1C(=O)OC(C)C)CCCC2	Shiga toxin inh 123
CNC(=O)COC(=O)c1ccc([N+](=O)[O-])cc1Cl	none
CCc1ccc2nc(N)sc2c1	Cycloheximide cs 39, Shiga toxin inh 75 (no result: Marburg entry inh, LASV entry inh)
CC(C)(CC(=O)N1CCN(c2ccc(Cl)cc2)CC1)CC1=NS(=O)(=O)c2ccccc2N1	Marburg entry inh inconclusive, LASV entry inh 11µM
COc1ccc(CSc2n[nH]c(C)n2)cc1Br	none
O=[N+]([O-])c1ccc(N2CCN(S(=O)(=O)c3cnc[nH]3)CC2)cc1	none
Cc1occc1C(=O)NNC(=O)COc1ccc(Br)cc1Br	Shiga toxin inh 50
Cc1cc(OCc2cn(CC(=O)c3ccc(O)cc3)nn2)cc(C)c1C	none (no result: Marburg entry inh, Cycloheximide cs, Shiga toxin inh)
CCCCNC(=O)c1cc2cccc([N+](=O)[O-])c2[nH]1	Cycloheximide cs 22.5, LASV entry inh inconclusive
Cc1ccccc1NC(=O)CSc1nc(-c2ccc(F)cc2)nc2c1Cc1ccccc1O2	none (no result: Cycloheximide cs, Shiga toxin inh)
COc1ccccc1NC(=O)CC(=O)c1ccccc1	Shiga toxin inh 55
Nc1c(C(=O)Nc2ccc(F)cc2)nnn1-c1cccc(C(F)(F)F)c1	Cycloheximide cs 15.0, LASV entry inh inconclusive
CC(Sc1ncccn1)C(=O)Nc1ccc2c(c1)OCO2 (stereo not drawn)	none (no result: Cycloheximide cs, Shiga toxin inh)
COc1ccc(-c2nnc(SCc3cccc(C#N)c3)o2)cc1	LASV entry inh inconclusive
CCc1cccc(C)c1NS(=O)(=O)c1ccc2c(c1)NC(=O)C(C)C(=O)N2 (stereo not drawn)	none (no result: Marburg entry inh, Cycloheximide cs, Shiga toxin inh)
COc1ccc(OCc2cc(C(=O)N3CCCCCC3)no2)c(Cl)c1	Marburg entry inh inconclusive, Cycloheximide cs 47, Shiga toxin inh 68
Cc1ccc(/C=N/n2c(C)nc3ccccc3c2=O)o1	none (no result: Marburg entry inh, LASV entry inh)
COc1ccc(/C=C2/C(=O)N(c3c(F)c(F)c(F)c(F)c3F)N=C2C)cc1	Cycloheximide cs 20 (no result: Marburg entry inh, Shiga toxin inh, LASV entry inh)
COc1cc(OC)cc(C(=O)Nc2cccc(NC(=O)c3ccccc3)c2)c1	Marburg entry inh inconclusive, LASV entry inh inconclusive
Cc1c(NC(=O)c2cc3nc(-c4ccc(Cl)cc4)cc(C(F)(F)F)n3n2)c(=O)n(-c2ccccc2)n1C	none
C/C(=N\NC(=O)c1ccncc1)c1cccc(NC(=O)c2ccc(Cl)s2)c1	Cycloheximide cs 31, Shiga toxin inh 77
Cc1c(C(=O)NCc2cccs2)oc2ccc(Br)cc12	Marburg entry inh 7.3µM, Cycloheximide cs 30, LASV entry inh inconclusive
Clc1ccc(N/N=C/c2ccncc2)cc1Cl	Cycloheximide cs 38, Shiga toxin inh 60, LASV entry inh inconclusive
C=CCn1c(=O)/c(=C2/Sc3cc(OC)ccc3N2C)s/c1=C1\C(=O)N(CC)C(=S)N1C	Cycloheximide cs 21, Shiga toxin inh 53 (no result: Marburg entry inh, LASV entry inh)
S=C(NCc1ccco1)Nc1cc(Cl)c(Cl)cc1Cl	none
Cc1cccc(C(=O)Nc2cccc(C(=O)N/N=C/c3ccncc3)c2)c1	none
CC(C)c1nnc(NC(=O)c2nc(SCc3ccc(F)cc3)ncc2Cl)s1	none (no result: Cycloheximide cs, Shiga toxin inh)
CC(=O)OC[C@H]1O[C@@H](ON=C(C)CCN2CCCCc3nc(C)c(C)cc32)[C@H](OC(C)=O)[C@@H](OC(C)=O)[C@H]1OC(C)=O	none (no result: Cycloheximide cs, Shiga toxin inh, LASV entry inh)
CCCCc1nc2cc(C(=O)N3CCCCC3CCNC(C)=O)ccc2o1 (stereo not drawn)	none (no result: Marburg entry inh, LASV entry inh)
CN(CCc1ccccn1)C(=O)CCC1CCCN(C(=O)c2ccc3c(c2)OCCO3)C1 (stereo not drawn)	none
CCOc1ccc(S(=O)(=O)N(C)CCO)cc1-c1nc2c(C(C)(C)C)nn(C)c2c(=O)[nH]1	LASV entry inh 2.8µM
